In the library only some 0.25% were active in any assay of this set; here they are far more common.
Tb PFK inh-1 – qHTS Assay to Find Inhibitors of T. brucei phosphofructokinase; hit rate 0.17% among 330,000; Potency, µM (highest dose often 57.5 µM), without a hit: at the top dose activity, negative = inhibition, hits mostly inhibitors; T. brucei PFK, ADP-Glo luminescence;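 further: 0% = uninhibited 1x PFK enzyme wells and -100% = no-enzyme wells; nearly all actives have a fitted effect of over 60% in size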
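1.25 nM PFK with 0.5 mM F6P and 0.1 mM ATP in 0.1 M TEA pH 8.0, 5 mM MgCl2, incubated 45 min at room temperature; ADP measured by ADP-Glo luminescence; compounds titrated up to 57 uM.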
Pin1 inh – qHTS Assay to Find Inhibitors of Pin1. Peptidyl-prolyl cis-trans isomerase NIMA-interacting 1 (Homo sapiens), Q13526. Pin1 FP peptide displacement, HiFluor488, 10 min. Potency, µM (series often up to 115 µM), for inactives: top-dose activity, negative = inhibition, most hits filed as inhibitors. hit rate 0.009% among 390,000. AID 504891, 2011; active means well fitted inhibition curve with a large enough effect in the polarisation, with a control signal flat, not every such curve was filed as active; inconclusive means small, poorly fitted or top-dose-only effect, or effect the other way, or a change in a side signal; inactive means no such curve, though single readings can be large or run the other way; the % refers to the polarisation; further: on the % scale 0 is the no-effect control and ±100 the full control effect
Target sequence (Q13526 whole entry, looked up): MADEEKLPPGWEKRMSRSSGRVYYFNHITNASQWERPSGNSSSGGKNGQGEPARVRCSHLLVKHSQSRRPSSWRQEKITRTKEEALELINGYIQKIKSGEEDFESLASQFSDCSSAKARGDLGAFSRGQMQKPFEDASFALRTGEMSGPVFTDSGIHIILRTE
Chronic BCR inh – qHTS Assay to Find Inhibitors of Chronic Active B-Cell Receptor Signaling; ABC-DLBCL IkBa-CBG/CBR reporter, luminescence ratio, 4 h; Potency, µM (top dose mostly 46.1 µM), without a hit: top-dose activity change, negative = inhibition, usual class: inhibitors; hit rate 0.05% among 340,000; AID 493014, 2011; active means well fitted inhibition curve with a large enough effect in the signal ratio, with a control signal flat, not every such curve was filed as active; inconclusive means small, poorly fitted or top-dose-only effect, or effect the other way, or a change in a side signal; the % refers to the signal ratio;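 further: plate controls were basal doxycycline-induced cells for no effect and cells given 10 µM MG132 for full effect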
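TMD8 ABC-DLBCL cells carrying doxycycline-inducible green luciferase fused to IkappaBalpha plus unfused red luciferase were exposed to compounds (up to 46 uM) for 4 hrs at 37C. Activity came from the overlap-corrected green/red luminescence ratio.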
ERG-DNA inh – qHTS for Small Molecule Inhibitors of the ERG Ets/DNA interaction; Potency, µM (titrated, usually from 76.9 µM), without a hit: top-dose FP activity, negative = inhibition, most hits filed as inhibitors; fluorescence polarization, His-ERG Ets domain / labelled DNA; AID 624246, 2012; Transcriptional regulator ERG (Homo sapiens), P11308; hit rate 0.028% among 370,000; active means well fitted inhibition curve with a large enough effect in the polarisation, with a control signal flat; inconclusive means small, poorly fitted or top-dose-only effect, or effect the other way, or a change in a side signal; inactive means no such curve, though single readings can be large or run the other way; the % refers to the polarisation;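 further: polarization taken with two DNA probes labelled with fluorescein and Texas red; % of control where 0% means no effect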
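His-tagged ERG Ets domain (1 uM in the protein solution; 300mM KCl, 50mM Tris-HCl, 1mM EDTA, 1mM DTT, pH 7.5) received compound, then a probe mix of 5 nM fluorescein-DNA and 100nM Texas-615-DNA. Fluorescence polarization was read for both dyes.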
PGK inhibitor – qHTS Assay to Find Inhibitors of Phosphoglycerate Kinase | Phosphoglycerate kinase, glycosomal (Trypanosoma brucei brucei), P07378 | PGK/GAPDH coupled, Kinase-Glo luminescence, 60 min | Potency, µM (doses to about 57.5 µM), for the others: at the highest dose activity change, negative = inhibition, most hits filed as inhibitors | hit rate 0.043% among 380,000; further: on the % scale 0 is the no-effect control and ±100 the full control effect; nearly all actives have a fitted effect of over 60% in size
Target sequence (P07378 whole entry, looked up): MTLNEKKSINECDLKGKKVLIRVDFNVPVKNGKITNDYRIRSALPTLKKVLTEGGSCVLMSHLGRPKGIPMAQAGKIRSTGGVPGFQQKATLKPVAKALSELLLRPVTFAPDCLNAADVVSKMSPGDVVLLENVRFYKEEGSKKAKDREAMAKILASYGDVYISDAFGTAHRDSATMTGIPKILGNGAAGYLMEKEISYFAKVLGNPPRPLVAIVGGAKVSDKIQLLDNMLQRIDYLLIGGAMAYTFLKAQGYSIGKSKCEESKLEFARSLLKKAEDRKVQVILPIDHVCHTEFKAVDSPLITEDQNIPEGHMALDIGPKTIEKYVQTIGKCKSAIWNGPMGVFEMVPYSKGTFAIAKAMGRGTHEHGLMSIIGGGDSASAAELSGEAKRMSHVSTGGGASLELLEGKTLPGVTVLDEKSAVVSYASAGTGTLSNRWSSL
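Luminescent ATP detection (Kinase-Glo Plus) follows a 60-minute room-temperature incubation, with wells lacking PGK as controls. Buffer: 100 mM TEA (pH 7.6), 5 mM MgCl2, 0.01% Tween-20. Coupling enzyme GAPDH (100 nM final) supplies unstable 1,3-BPG in-well.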
TbPFK ATP – Tb PFK orthogonal confirmatory assay using ATP depletion (Kinase-Glo Plus) as an alternative measure of Tb PFK activity: Hit Validation; shares compounds with Tb PFK inh-1; Tb PFK enzyme, ATP depletion, Kinase-Glo Plus luminescence; Potency, µM (titrated, usually from 57.5 µM), for inactives: at the top dose inhibition; hit rate 47% among 1,100; calls by dose curve; further: nearly all actives have a fitted effect of over 60% in size
Tb PFK inh-2 – Inhibitors of T. brucei phosphofructokinase: Hit Validation; hit rate 41% among 1,100; shares compounds with Tb PFK inh-1; Potency, µM (series often up to 57.5 µM), inactives show at the highest dose activity change, negative = inhibition, actives largely listed as inhibitors; purified T. brucei PFK, ADP-Glo luminescence, 45 min; AID 504637, 2011;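 further: plate controls were full PFK enzyme control for no effect and no enzyme control for full effect; nearly all actives have a fitted effect of over 60% in size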
* hit, by the source's call; i = inactive; ? = inconclusive; / = no result given. Unless noted, the call rests on the fitted dose curve; in most records, active means well fitted curve in the direction sought with a large enough effect; inconclusive means small, poorly fitted or top-dose-only effect, or another doubt; inactive means no such curve, though single readings can be large; an effect the other way counts as inactive or inconclusive. Potency means the concentration at half of the fitted maximal effect.

SMILES	Tb PFK inh-1	Pin1 inh	Chronic BCR inh	ERG-DNA inh	PGK inhibitor	TbPFK ATP	Tb PFK inh-2
CN1C(=O)c2ccc(NC(=O)CSc3ccccc3)cc2C1=O	-0.4%	-1.1%	12.7%	-1.6%	-2.8%	/	/
O=C(COc1ccc(/C=C\[N+](=O)[O-])cc1)N1CCOCC1	?	?	?	-16.4%	3.3%	-22.3%	?
O=C1C=C(c2ccccc2)C(=O)N1Nc1ccccc1	23.9µM*	-2.9%	?	6.9%	5.7%	21.3µM*	?
O=C(O)CCCC(=O)N1CCN(c2cccc(Cl)c2)CC1	-24.6%	-2.7%	-0.2%	-3.4%	0.4%	/	/
CCN1CCN(C(=S)c2ccc(Cl)cc2)CC1	10.7µM*	3.3%	20.3%	-4.1%	1.6%	7.57µM*	23.9µM*
Nc1ccccc1Sc1nc2ccccc2[nH]1	?	-5.8%	?	-0.9%	-4.6%	16.9µM*	?
O=C(Nc1ccc(F)c(Cl)c1)Nn1cnnc1	16.9µM*	/	1.4%	/	/	?	?
O=C1N(c2ccc(Cl)c(Cl)c2)CN(Cc2ccccc2)CN1n1cnnc1	26.9µM*	-8.4%	-1.5%	-0.4%	-6.2%	?	-16.4%
O=C(/C=C/c1ccco1)NCc1ccco1	?	-4.5%	-11.2%	-1.2%	-24.9%	21.3µM*	?
CCC(=O)Nc1ccc(F)c(Cl)c1	30.1µM*	3.8%	9.9%	-6.0%	0.4%	?	?
COc1cccc(NC(=O)c2cc(-c3ccc(C)o3)nc3ccccc23)c1	?	76.8%	0.0%	6.4%	-10.6%	?	?
COc1cc(-c2ccc3ncnc(NCC4CCCO4)c3c2)cc(OC)c1OC (stereo unspecified)	/	-4.7%	/	/	/	/	/
O=C1CCc2cc(S(=O)(=O)Nc3ccc(Cl)cc3)ccc2N1	/	-0.2%	/	/	/	/	/
COc1cc(/C=C/c2[nH]c(=O)[nH]c(=O)c2[N+](=O)[O-])cc([N+](=O)[O-])c1O	?	?	8.4%	-0.8%	/	-25.1%	?
O=C(CSc1ccccn1)N1CCN(c2cccc(Cl)c2)CC1	?	2.1%	?	3.9%	10.6%	?	?
Cc1cc(OCC(=O)Nc2ccc(S(=O)(=O)N3CCN(C)CC3)cc2)ccc1Cl	26.9µM*	-11.7%	-2.5%	-1.4%	-11.1%	?	?
O=C(CSc1ccccn1)N1CCN(c2ccccc2)CC1	-7.6%	-7.3%	4.3%	-2.0%	8.7%	/	/
CCc1cccc(C)c1NC(=O)COC(=O)CNS(=O)(=O)/C=C/c1ccccc1	?	-4.4%	-2.6%	-3.6%	-4.7%	?	26.9µM*
O=C(O)c1ccc(Cl)c(S(=O)(=O)Nc2ccc3cn[nH]c3c2)c1	?	-10.9%	8.8%	6.4%	-16.8%	9.4%	0.9%
CC(=O)c1ccc(NC(=O)N2CCN(c3cccc(Cl)c3)CC2)cc1	21.3µM*	-2.7%	?	2.8%	-2.6%	21.3µM*	?
Cc1nn(CC(=O)Nc2ccccn2)c(C)c1Br	-5.7%	0.3%	0.5%	3.3%	-5.7%	/	/
COc1ccc(C2CC(=O)Oc3c(C(CCN4CCOCC4)c4ccc5c(c4)OCO5)c(OC)cc(OC)c32)cc1 (stereo unspecified)	/	-6.0%	/	/	/	/	/

Assay outcomes (PubChem BioAssay)
